From PubChem BioAssay
Active and inactive are the calls of the source.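 Rule for the calls, unless noted: active = fluorescence slope higher than the sample average by over 3 SD (cut at about -0.22 in these data, passing the limit was not always enough); inactive = the rest.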

Columns and labels:
[1] = inhibitors of TNFa-induced NFkB p65 translocation, primary screen, imaging, HUVEC, MLSMR starter and 10KST1 sets (AID 438;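 active = inhibition above 20% together with a positive visual image hit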;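 note: compound added about 3h40 before a 20 min TNFalpha stimulation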;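 for inhibition: signal is the nuclear over cytoplasmic p65 intensity ratio per well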); settings: HUVEC TNFa-induced p65 nuclear translocation; cell count: measured here: nuclei count (cytotoxicity indicator), at 2.08 µM; inhibition: at 2 µM, stronger effect = higher value, 0% TNFa-plus-vehicle, 100% no-TNFa wells
[2] = inhibitors of mutant huntingtin aggregation, primary screen, imaging, exon1htt(103Q)mCFP cells, high-content imaging (AID 483;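 active = visual image review flags a hit and inhibition of aggregation exceeds 20%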;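 note: compound exposure lasted 3 days before fixation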;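 for nuclei count: percent of the per-plate median nuclei count of sample wells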); settings: exon1htt(103Q)mCFP cell line, aggregate imaging, at 2 µM; inhibition of aggregation: stronger effect = higher value; nuclei count: measured here: cell count, toxicity
[3] = inhibitors of E-selectin induction by TNFa, primary screen, imaging, HUVEC, immunofluorescence, MLSMR starter and 10KST1 sets (AID 487;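 active = visually confirmed hit in the image check and inhibition above 20%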;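 for inhibition: signal is fraction of cell area covered by stained E-selectin grains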;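 for nuclei count: 100% = median nuclei count of all wells on the same plate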); settings: HUVEC TNFalpha-induced E-selectin immunofluorescence imaging, at 2 µM; inhibition: stronger effect = higher value; nuclei count: measured here: cell number, toxicity
[4] = target: Voltage-gated potassium channel subunit beta-2 (Rattus norvegicus) (UniProt P62483); test: KvBeta enzyme negative modulators, primary screen, biochemical, NADPH fluorescence (AID 622); settings: recombinant KvBeta, 4-cyanobenzaldehyde reduction, at 10 µM, stronger effect = higher value;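 note: slope of raw intensity against log time taken from 70 to 1610 s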
Chain of Voltage-gated potassium channel subunit beta-2 (Rattus norvegicus) (P62483 whole entry, looked up): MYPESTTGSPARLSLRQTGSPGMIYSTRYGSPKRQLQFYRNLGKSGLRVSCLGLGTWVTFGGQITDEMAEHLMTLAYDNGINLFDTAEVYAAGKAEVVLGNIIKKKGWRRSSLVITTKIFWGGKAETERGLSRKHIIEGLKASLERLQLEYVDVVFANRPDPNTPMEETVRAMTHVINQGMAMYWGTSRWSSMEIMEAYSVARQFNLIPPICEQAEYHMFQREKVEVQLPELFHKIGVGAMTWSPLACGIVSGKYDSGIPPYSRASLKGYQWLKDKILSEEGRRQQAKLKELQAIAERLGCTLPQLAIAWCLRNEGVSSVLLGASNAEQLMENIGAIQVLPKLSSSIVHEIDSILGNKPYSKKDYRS

[5] = target: Voltage-gated potassium channel subunit beta-2 (Rattus norvegicus) (UniProt P62483); test: KvBeta positive modulators, primary screen, biochemical, NADPH fluorescence (AID 623;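 active = NADPH fluorescence slope more negative than the mean of all samples by about 3 SD, 99.7% confidence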;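 note: fluorescence intensity change per second fitted from 20 to 320 s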); settings: Recombinant KvBeta, NADPH fluorescence decrease slope, 10 min; at 10 µM; stronger effect = lower value
[6] = target: Alpha-2C adrenergic receptor (Homo sapiens) (UniProt P18825); test: modulators of alpha2C/GIRK thallium flux, primary screen, cell-based, HEK293 alpha2C/GIRK1/2 (AID 624;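 active = fluorescence slope after compound addition differing from the mean of all screened samples at 99.7% confidence, in either direction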;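 note: slope of fluorescence ratio to pre-addition baseline per second over 15 to 24 s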); settings: thallium flux BTC fluorescence, at 10 µM, actives lie on both sides
Chain of Alpha-2C adrenergic receptor (Homo sapiens) (P18825 whole entry, looked up): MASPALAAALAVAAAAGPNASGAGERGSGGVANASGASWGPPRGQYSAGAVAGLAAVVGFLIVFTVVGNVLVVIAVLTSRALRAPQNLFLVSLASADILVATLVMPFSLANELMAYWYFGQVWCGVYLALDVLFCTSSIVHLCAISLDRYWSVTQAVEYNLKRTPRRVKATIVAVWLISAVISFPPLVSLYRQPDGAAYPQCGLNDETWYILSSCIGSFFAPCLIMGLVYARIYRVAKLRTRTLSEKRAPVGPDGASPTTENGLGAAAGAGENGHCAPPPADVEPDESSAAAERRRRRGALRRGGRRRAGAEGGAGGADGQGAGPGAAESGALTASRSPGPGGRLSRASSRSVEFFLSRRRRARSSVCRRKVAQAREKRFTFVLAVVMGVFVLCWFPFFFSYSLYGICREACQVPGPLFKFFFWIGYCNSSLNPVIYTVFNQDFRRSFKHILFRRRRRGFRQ

[7] = inhibitors of Sendai virus-induced IRF3 signaling, primary screen, TLR/RLR signaling modifier project, cell-based, Sendai virus stimulus, luciferase, 10K MLSCN set (AID 602276;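 active = inhibition at or above 50% at 10 µM; inactive = inhibition below 50%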;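 note: firefly luciferase from ISG56 promoter only with Renilla not read in this screen; 0% = Sendai virus plus DMSO and 100% = medium plus DMSO without virus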); settings: HEK293 RL24 IRF3 luciferase reporter, at 10 µM, stronger effect = higher value
[8] = inhibitors of poly I:C-induced TLR3 signaling, primary screen, cell-based, poly I:C stimulus, luciferase, 10K MLSCN set (AID 602277;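 active = inhibition of the reporter signal at or above 50%; inactive = inhibition below 50%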); settings: HEK293-TLR3 RL24 IRF3 luciferase reporter, at 10 µM, stronger effect = higher value

Nc1nc2n(n1)C(c1c(F)cccc1Cl)CC(c1ccc(F)cc1)N2 (stereo not drawn)
cell count [1]: 868 | inhibition [1]: 3.5% (inactive) | inhibition of aggregation [2]: -46.8% (inactive) | nuclei count [2]: 117% | inhibition [3]: -37% (inactive) | nuclei count [3]: 110% | fluorescence slope [4]: -0.455 (inactive) | NADPH fluorescence slope [5]: -1.9e-05 (inactive) | slope [6]: 0.0048 (inactive) | inhibition [7]: -2.35% (inactive) | inhibition [8]: 25.6% (inactive)

CCOc1ccc(-c2nc(C#N)c(N3CCN(C)CC3)o2)cc1
cell count [1]: 447 | inhibition [1]: 7.9% (inactive) | inhibition of aggregation [2]: -9.4% (inactive) | nuclei count [2]: 102% | inhibition [3]: -123% (inactive) | nuclei count [3]: 127% | fluorescence slope [4]: -0.415 (inactive) | NADPH fluorescence slope [5]: -1.8e-05 (inactive) | slope [6]: 0.00522 (inactive) | inhibition [7]: 10.5% (inactive) | inhibition [8]: 11% (inactive)

c1coc(CN2CN=C(Nc3nc4ccccc4s3)NC2)c1
cell count [1]: 604 | inhibition [1]: -1.5% (inactive) | inhibition of aggregation [2]: -13.8% (inactive) | nuclei count [2]: 106% | inhibition [3]: 13.3% (inactive) | nuclei count [3]: 109% | fluorescence slope [4]: -0.357 (inactive) | NADPH fluorescence slope [5]: -2.5e-05 (inactive) | slope [6]: 0.00455 (inactive) | inhibition [7]: -12.9% (inactive) | inhibition [8]: -7.25% (inactive)

CC(=O)Nc1cccc(OCC(O)Cn2cnc3ccccc32)c1 (stereo not drawn)
cell count [1]: 632 | inhibition [1]: -20.4% (inactive) | inhibition of aggregation [2]: 12.1% (inactive) | nuclei count [2]: 101% | inhibition [3]: -23.9% (inactive) | nuclei count [3]: 107% | fluorescence slope [4]: -0.674 (inactive) | NADPH fluorescence slope [5]: 1.3e-05 (inactive) | slope [6]: 0.00619 (inactive) | inhibition [7]: 14.1% (inactive) | inhibition [8]: 25.8% (inactive)

CCc1nnc(SCc2cn3c(C)cc(C)nc3n2)n1N
cell count [1]: 571 | inhibition [1]: -13.6% (inactive) | inhibition of aggregation [2]: -13.3% (inactive) | nuclei count [2]: 104% | inhibition [3]: 2.4% (inactive) | nuclei count [3]: 143% | fluorescence slope [4]: -0.284 (inactive) | NADPH fluorescence slope [5]: -5.4e-06 (inactive) | slope [6]: 0.00669 (inactive) | inhibition [7]: -4.74% (inactive) | inhibition [8]: 4.52% (inactive)

COC(=O)c1cccc(NC(=O)Cc2coc3cc(OC)ccc23)c1
cell count [1]: 402 | inhibition [1]: 11.4% (inactive) | inhibition of aggregation [2]: 5.4% (inactive) | nuclei count [2]: 75.4% | inhibition [3]: -64.1% (inactive) | nuclei count [3]: 120% | fluorescence slope [4]: -0.595 (inactive) | NADPH fluorescence slope [5]: -6.1e-06 (inactive) | slope [6]: 0.0055 (inactive) | inhibition [7]: 4.7% (inactive) | inhibition [8]: -15.2% (inactive)

CCOC(=O)N1CCC(N2C(=O)c3ccccc3C2Nc2cc(Cl)c(OC)cc2OC)CC1 (stereo not drawn)
cell count [1]: 761 | inhibition [1]: -2.3% (inactive) | inhibition of aggregation [2]: -25.4% (inactive) | nuclei count [2]: 111% | inhibition [3]: -35.7% (inactive) | nuclei count [3]: 114% | fluorescence slope [4]: -0.596 (inactive) | NADPH fluorescence slope [5]: -3.8e-05 (inactive) | slope [6]: 0.0052 (inactive) | inhibition [7]: -7.31% (inactive) | inhibition [8]: 4.34% (inactive)

COc1ccc(CN(C2CCCC2)S(=O)(=O)c2ccc(-n3cnnn3)cc2)cc1OC
cell count [1]: 527 | inhibition [1]: -5.8% (inactive) | inhibition of aggregation [2]: -15% (inactive) | nuclei count [2]: 115% | inhibition [3]: -39.4% (inactive) | nuclei count [3]: 124% | fluorescence slope [4]: -0.57 (inactive) | NADPH fluorescence slope [5]: -1.6e-05 (inactive) | slope [6]: 0.00406 (inactive) | inhibition [7]: 15.1% (inactive) | inhibition [8]: 18.9% (inactive)

Cc1ccc(CCNC(=O)C2CCN(S(=O)(=O)c3ccc4c(c3)CCC(=O)N4)CC2)cc1
cell count [1]: 742 | inhibition [1]: 2.2% (inactive) | inhibition of aggregation [2]: -19.2% (inactive) | nuclei count [2]: 114% | inhibition [3]: 27% (inactive) | nuclei count [3]: 102% | fluorescence slope [4]: -0.56 (inactive) | NADPH fluorescence slope [5]: 1.8e-05 (inactive) | slope [6]: 0.00653 (inactive) | inhibition [7]: -8.22% (inactive) | inhibition [8]: -0.993% (inactive)

CCCCC(=O)NCCc1ccc(S(N)(=O)=O)cc1
cell count [1]: 555 | inhibition [1]: 10.7% (inactive) | inhibition of aggregation [2]: 1.1% (inactive) | nuclei count [2]: 101% | inhibition [3]: -35% (inactive) | nuclei count [3]: 88.9% | fluorescence slope [4]: -0.412 (inactive) | NADPH fluorescence slope [5]: -5.1e-05 (inactive) | slope [6]: 0.0057 (inactive) | inhibition [7]: 3.38% (inactive) | inhibition [8]: 10.4% (inactive)

O=c1[nH]c(SCc2ccc(F)cc2)nc2c1cnn2-c1ccc(F)cc1
cell count [1]: 652 | inhibition [1]: -31% (inactive) | inhibition of aggregation [2]: -8.4% (inactive) | nuclei count [2]: 95.8% | inhibition [3]: -0.1% (inactive) | nuclei count [3]: 110% | fluorescence slope [4]: -0.57 (inactive) | NADPH fluorescence slope [5]: 1e-05 (inactive) | slope [6]: 0.00683 (inactive) | inhibition [7]: -21.2% (inactive) | inhibition [8]: -12.1% (inactive)

COc1cc(CN(C)CC(=O)c2[nH]c(C)c(C(C)=O)c2C)ccc1OC(F)F
cell count [1]: 443 | inhibition [1]: 1.6% (inactive) | inhibition of aggregation [2]: -11% (inactive) | nuclei count [2]: 95.9% | inhibition [3]: -86.8% (inactive) | nuclei count [3]: 129% | fluorescence slope [4]: -0.616 (inactive) | NADPH fluorescence slope [5]: -2.3e-05 (inactive) | slope [6]: 0.00408 (inactive) | inhibition [7]: -17.1% (inactive) | inhibition [8]: -82.6% (inactive)

COc1ccccc1OCC(=O)Nc1cccc(-c2nc3ccccc3o2)c1
cell count [1]: 468 | inhibition [1]: 0% (inactive) | inhibition of aggregation [2]: 1% (inactive) | nuclei count [2]: 61.8% | inhibition [3]: -65.1% (inactive) | nuclei count [3]: 110% | fluorescence slope [4]: -0.374 (inactive) | NADPH fluorescence slope [5]: -1.4e-06 (inactive) | slope [6]: 0.00387 (inactive) | inhibition [7]: -0.911% (inactive) | inhibition [8]: -2.39% (inactive)
